Unmarked numbers belong to inactive results.
Experiments:
[1] = tested on: Sporothrix brasiliensis CBS 133006; experiment: growth inhibition relative to untreated control; higher = more growth inhibition (more antifungal activity), active = 80 or more; extreme values may be limits of the assay; conditions: 1 µM; 48 h
Outline: (§1)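 Each value is the percent growth inhibition compared with cells left untreated. Reference isolates were grown as yeast-form cells in brain heart infusion broth with 2% glucose for 7 days at 36°C, then exposed at 1 x 10^5 CFU/ml to library compounds at a final 1 μM for 48 h at 35°C in 5% CO2. Growth was inspected visually under an inverted light microscope and quantified by spectrophotometric readings, with runs in quadruplicate.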

[2] = tested on: Sporothrix schenckii ATCC 32286; experiment: as above; conditions: 1 µM; 48 h
Outline: as §1

Compound	growth inhibition [1]	growth inhibition [2]
CCc1nn(C)c(C(=O)NCc2ccc(Oc3ccc(C)cc3)cc2)c1Cl	93.2% (active)	96.5% (active)
Cc1nn(Cc2ccccc2)c(Cl)c1C(=O)NC1CCCCCC1	21.5%	3%
CO[C@@H]1CN(c2ccc(C#CC3(O)CN4CCC3CC4)c(Cc3ccccc3)n2)C[C@H]1O (stereo partly drawn)	9.75%	5.5%
CC1COC(Cn2cncn2)(c2ccc(Oc3ccc(Cl)cc3)cc2Cl)O1 (stereo not drawn)	97% (active)	70.2%
CO/C=C(/C(=O)OC)c1ccccc1Oc1cc(Oc2ccccc2C#N)ncn1	95.5% (active)	27.5%
O=C1O[C@@H](CO)CN1c1cc(F)c(C2=CCN(Cc3ccccc3)CC2)c(F)c1	6.75%	0.5%
CO/N=C(\C(=O)OC)c1ccccc1CO/N=C(\C)c1cccc(C(F)(F)F)c1	96.8% (active)	40%
Cc1nn(C)c(C)c1NS(=O)(=O)c1c(Cl)cc(-c2ccnc(N3CCNCC3)c2)cc1Cl	15.2%	17.5%
Cc1cccc(C(=O)Nc2ccnc(N(C)C3CCN(CC(C)C)CC3)c2)c1	5.5%	9%
O=C1O[C@@H](COc2ccon2)CN1c1cc(F)c(C2=CCN(Cc3ccccc3)CC2)c(F)c1	2%	0%
CC1(C)OB(O)c2ccc(C3=NOC(c4cc(Cl)c(F)c(Cl)c4)(C(F)(F)F)C3)cc21 (stereo not drawn)	0.5%	18%
Cc1cc(C2=NOC(c3cc(Cl)c(F)c(Cl)c3)(C(F)(F)F)C2)ccc1C(=O)NCc1ccc2c(c1)C(C)(C)OB2O (stereo not drawn)	14.5%	18.2%
CC(C)(C)C(O)C(Oc1ccc(-c2ccccc2)cc1)n1cncn1 (stereo not drawn)	67.5%	61.8%
Nc1c2c(nc3sc4c(c13)CCCC4)CCCC2	6.75%	17%

Reference: the supplement of paper PMC7556523
